# Assay results taken from PubChem BioAssay AID540259 (Broad Institute, 2011).
# Potency and affinity values are given separately. Active and inactive are the calls of the source.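 The calls were made as follows: active = cell killing, meaning signal decrease, with fitted half-maximal dose at or below ten times the top valid tested dose; inconclusive = poor fit, or flat curve with 30 to 70% signal loss; inactive = the rest.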
# Assay: ATP-based viability loss in HeLa cells – cell-based, CellTiter-Glo luminescence, cherry-pick samples, cytotoxicity control for MITF activator project, dose response (AID 540259)
# Details: 24 h; series mostly up to 35 µM
row,SMILES,outcome
1,FC(F)(F)c1ccnc(Oc2ccc(C3=NCCS3)cc2)c1,inactive
2,CCN(CC)C(=O)c1cc(-c2ccc(Br)cc2)on1,inactive
3,COC(=O)Cc1ccc(OCc2ccc(Cl)nc2)cc1,inactive
4,CC1CCc2nc(NC(=O)Cc3cccs3)sc2C1 (stereo unspecified),inactive
5,O=c1c(-c2ccc(O)cc2)coc2cc(O)cc(O)c12,inactive
6,CCCCNC(=O)c1cc2ccccc2s1,inactive
7,C=CCN=C1S/C(=C\c2ccc(N(C)C)cc2)C(=O)N1CC=C,inactive
8,CC(C)(C)c1ccc(C(=O)NCc2ccccc2)cc1,inactive
9,COc1cc(/C=C/c2noc(-c3ccccc3O)n2)ccc1OC(C)=O,inactive
10,Cc1ccc(/C=N/N2C(=O)c3ccccc3NC2c2ccc(C)cc2)cc1 (stereo unspecified),inactive
11,CCCCN(C(=O)Cc1cccs1)c1nnc(-c2cccnc2)s1,inactive
12,COc1cc(SC)ccc1C(=O)NCC1CCCCC1,inactive
13,Cc1ccc(CONC(=O)c2ccc(C)cc2)cc1,inactive
14,Cc1ccc(-c2csc(NC(=O)c3ccc(Br)cc3)c2C(=O)O)cc1,inactive
15,COc1ccc(/C=C2\OC(=O)c3c(OC)cccc32)cc1OC,inactive
16,Brc1ccc(OCc2cn3ccccc3n2)cc1,inactive
17,CNC(=O)C(=O)Nc1nc(C23CC4CC(CC(C4)C2)C3)cs1,inactive
18,O=C(Oc1ccc2ccccc2c1Cl)N1CCCCCC1,inactive

row,SMILES,outcome
1,COc1ccc(NC(=O)c2ccc3c(c2)OCO3)cc1Cl,inactive
2,N/C(=N\OC(=O)C1CCCCC1)c1cccc(Br)c1,inactive
3,Clc1ccccc1OCc1nnc(-c2ccccc2Br)o1,inactive
4,c1cncc(-c2nc3ccccc3s2)c1,inactive
5,O=C1c2ccccc2C(=O)N1CCc1c[nH]c2ccccc12,inactive
6,Cc1ccc2cc(NC(=O)c3ccccc3C)ccc2n1,inactive
7,CC(C)(C)c1ccc(C(=O)Nc2ccc(F)cc2)s1,inactive
8,O=C(Nc1ccc2oc(-c3ccccc3)nc2c1)c1cccnc1,inactive
9,O=C(Cc1ccccc1)Nc1ccc2c(c1)OC1(CCCC1)O2,inactive
10,COc1ccccc1C(=O)NCC(=O)Nc1ccc2c(c1)CCC2,inactive
11,Clc1ccc(SCc2cn3ccccc3n2)cc1,inactive
12,CC(=O)c1ccc(Nc2ccc(-c3ccccc3C)nn2)cc1,inactive
13,O=c1c2c(nc3cc(-c4ccc(Br)cc4)[nH]n13)CCCC2,inactive
14,CCc1ccc(C(=O)N/N=C(\C)c2cccnc2)s1,inactive
15,CC(=O)Nc1nnc(COc2ccc(Cl)cc2)s1,inactive
16,CCCCc1ccc(Nc2ncnc3nc[nH]c23)cc1,inactive
17,Clc1ccc(-c2cnnc(-c3ccccn3)n2)cc1,inactive
18,CCN(CC)c1ccc(C(=O)NNC(=O)c2cccn2C)cc1,inactive
